Test [1] addresses Aldehyde dehydrogenase, mitochondrial (Homo sapiens) (UniProt P05091). The test is described as follows: qHTS for Inhibitors of the Aldehyde Dehydrogenase Family (ALDH2) Primary screen (AID 2061308).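 Note: plate controls were vehicle for no effect and reference inhibitor for full effect; nearly all actives have a fitted effect of over 55% in size.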 In general terms: qHTS replaces the single test concentration by a dilution series.
For test [2], the target named is Retinaldehyde dehydrogenase 3 (Homo sapiens) (UniProt P47895). The test is described as follows: qHTS for Inhibitors of the Aldehyde Dehydrogenase Family (ALDH1A3) Primary screen (AID 2061315).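 Note: plate controls were DMSO vehicle for no effect and reference inhibitor for full effect.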
Test [3] deals with Aldehyde dehydrogenase 1A1 (Homo sapiens) (UniProt P00352). In words: qHTS for Inhibitors of the Aldehyde Dehydrogenase Family (ALDH1A1) Confirmatory screens (AID 2061316). Note: nearly all actives have a fitted effect of over 65% in size. Note: potency is the fitted concentration of half-maximal effect.
The nature of test [4]: BET inhibitor-based combinations targeting novel dependencies in MECOM-rearranged (r) AML: SET-2 cell line (AID 2202231).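 For viability: plate controls were DMSO treated cells for no effect and wells without cells for full effect.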 Note: nearly all actives have a fitted effect of over 35% in size. Note: potency is the fitted concentration of half-maximal effect. The following applies: SET-2 AML cells viability, CellTiter-Glo luminescence, 48 h; viability: active compounds read low, concentration not given here. A digest of the protocol:
(§1)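 Luminescent ATP readout (CellTiter-Glo) after 48 hr drug exposure gives viability. Curves span 11 concentrations and are normalized to DMSO and empty wells. Activity is reported as area under the curve and its Z-transform within each cell line.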
A general note: Cellular ATP, detected with luciferase, serves as a proxy for viable cell number.

Test [5] is described as follows: BET inhibitor-based combinations targeting novel dependencies in MECOM-rearranged (r) AML: OCI-AML3 cell line (AID 2202232). Note: potency is the fitted concentration of half-maximal effect; nearly all actives have a fitted effect of over 35% in size. Conditions: Potency: OCI-AML3 viability. A digest of the protocol: as §1
Test [6] in a line: BET inhibitor-based combinations targeting novel dependencies in MECOM-rearranged (r) AML: MV-4-11 cell line (AID 2202233). Note: potency is the fitted concentration of half-maximal effect; nearly all actives have a fitted effect of over 45% in size. A digest of the protocol:
(§2)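 Luminescent ATP readout (CellTiter-Glo, 15 min at room temperature) after 48 hr drug exposure gave viability. Dose-response curves, normalized to DMSO and empty-well controls, were summarized as area under the curve and its mean-centred Z-score.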

The nature of test [7]: BET inhibitor-based combinations targeting novel dependencies in MECOM-rearranged (r) AML: UCSD-AML1 cell line (AID 2202235). Note: nearly all actives have a fitted effect of over 40% in size. Note: potency is the fitted concentration of half-maximal effect. A digest of the protocol: as §2
Test [8] in a line: BET inhibitor-based combinations targeting novel dependencies in MECOM-rearranged (r) AML: AML-191 cell line (AID 2202236; note: nearly all actives have a fitted effect of over 35% in size; note: potency is the fitted concentration of half-maximal effect). A digest of the protocol:
as §1

Test [9] can be described thus: BET inhibitor-based combinations targeting novel dependencies in MECOM-rearranged (r) AML: AML-194 cell line (AID 2202237; note: nearly all actives have a fitted effect of over 40% in size; note: potency is the fitted concentration of half-maximal effect). A digest of the protocol:
as §1

The nature of test [10]: BET inhibitor-based combinations targeting novel dependencies in MECOM-rearranged (r) AML: HNT-34 cell line (AID 2202234). Note: nearly all actives have a fitted effect of over 35% in size. Note: potency is the fitted concentration of half-maximal effect. A digest of the protocol:
as §2

Structures are written as SMILES. Records with an inconclusive call do not appear. Values without a mark were called inactive. Active and inactive are the calls of the source. Calls come from the whole dose curve; as a rule, active = well fitted curve in the direction sought with a large enough effect; inconclusive = small, poorly fitted or top-dose-only effect, or another doubt; inactive = no such curve, though single readings can be large; an effect the other way counts as inactive or inconclusive.

For the compound `Cc1c(C(=O)OCC(C)(C)C)[nH]c2c1C(=O)CC(c1ccco1)C2` (configuration not stated), the Potency entry in [1] and in test [2] was “inactive” each time. Moreover, in test [3], the Potency was 0.896 µM (active).
A word on the viability: it is a read-out of living cells in per cent, often relative to untreated cells. For the compound `Nc1[nH]nc2nnc(-c3c(-c4ccccc4)nn4ccccc34)cc12`, the Potency entry in test [1], in test [2], in test [7] and in [9] was “inactive” each time. Also, the viability in [4] was 111%. Further, the Potency is 14.8 µM (active) in test [5], 10.5 µM (active) in test [6] and 18.6 µM (active) in [8].
As for `Cc1cc(CN2CCN(c3c(Br)cnc4nc(-c5ccc(N6CCN(C)CC6)cc5)[nH]c34)CC2)no1`, the Potency result in test [1] and in test [2] was “inactive” each time. For the same compound, the Potency was 9.34 µM (active) in test [4]; 8.33 µM (active) in test [5]; 0.332 µM (active) in [6]; 1.48 µM (active) in test [10]; 5.25 µM (active) in [8]; 4.17 µM (active) in test [9].
For the compound `COc1ccc(-c2ccc3ncc4c(c3c2)n(-c2ccc(N3CCNCC3)c(C(F)(F)F)c2)c(=O)n4C)cn1`, the Potency entry in test [1] and in [2] was “inactive” each time. For the same compound, the Potency is 0.332 µM (active) in test [4]; 0.235 µM (active) in [5]; 0.105 µM (active) in test [6]; 0.118 µM (active) in test [10]; 0.0525 µM (active) in test [7]; 0.132 µM (active) in test [8]. In addition, in test [9], the Potency is 0.118 µM (active).
For the compound `O=C(NCc1ccc(S(=O)(=O)c2cccc(C(F)(F)F)c2)cc1)c1cnc2[nH]ncc2c1`, the Potency entry in test [1] and in test [2] was “inactive” in each case. In test [4], the viability is 110%. The Potency in test [5] was 0.0148 µM (active); in test [6], 0.0833 µM (active); in test [10], 0.0263 µM (active); in [8], 0.0148 µM (active); in test [9] it was 0.742 µM (active).
As for `CCC(=O)Nc1ccc(OCc2cc(C3Nc4ccccc4C(=O)N3Cc3ccccc3)ccc2OC)cc1` (configuration not stated), the Potency entry in test [1], in [2] and in [3] was “inactive” throughout.
`COCCNCc1ccc(-c2cc3nccc(Oc4ccc(NC(=S)NC(=O)Cc5ccc(F)cc5)cc4F)c3s2)nc1`: the Potency result in [1] and in [2] was “inactive” each time. Besides, the Potency in test [4] is 4.68 µM (active); in test [5] it was 2.63 µM (active); in test [6] it was 0.132 µM (active); in test [7] it was 2.95 µM (active); in test [8], 2.35 µM (active); in test [9] it was 2.63 µM (active).
`Cc1ccc(C(=O)Nc2ccc(CN3CCN(C)CC3)c(C(F)(F)F)c2)cc1C#Cc1cnc2[nH]ncc2c1`: the Potency result in test [1] and in [2] was “inactive” throughout. Also, the Potency is 4.17 µM (active) in [4]; 0.934 µM (active) in test [5]; 0.0023 µM (active) in test [6]; 0.105 µM (active) in test [7]; 0.0934 µM (active) in test [8]; 0.148 µM (active) in test [9].
Turning to `COc1cc(-c2cc(-c3ccc(N4CCNCC4)cc3)cnc2C)cc(OC)c1OC`, the Potency result in [1] and in test [2] was “inactive” each time. Further, the viability in test [4] was 104%. For the same compound, the Potency in [5] was 8.33 µM (active); in [6], 10.5 µM (active).
Consider `COc1cc2ncnc(Nc3cccc(Cl)c3F)c2cc1OC(=O)N1CCN(C)C[C@H]1C`, for which the Potency entry in [1], in test [2], in [7], in test [8] and in test [9] was “inactive” in each case. For the same compound, in test [4], the viability was 103%. Besides, the Potency in test [5] is 13.2 µM (active); in test [6], 13.2 µM (active); in [10], 16.6 µM (active).
As to `O=C1Nc2nc(-c3c(O)cccc3OCC3CC3)cc([C@@H]3CCCNC3)c2CO1`, the Potency entry in [1] and in test [2] was “inactive” throughout. In addition, the Potency in [4] is 20.9 µM (active); in test [5], 16.6 µM (active); in test [6], 5.9 µM (active); in test [8], 18.6 µM (active); in test [9], 18.6 µM (active).
As for `CCC(=O)Nc1cccc(Oc2nc(Nc3ccc(N4CCN(C)CC4)cc3OC)ncc2Cl)c1`, the Potency entry in test [1], in test [2] and in test [7] was “inactive” throughout. Further, the Potency in test [4] is 20.9 µM (active); in test [5], 14.8 µM (active); in test [6] it was 7.42 µM (active); in [10] it was 11.8 µM (active); in test [8] it was 18.6 µM (active); in [9] it was 23.5 µM (active).
Consider `CCn1c(=O)c(-c2ccc(-c3cncs3)cc2Cl)cc2cnc(Nc3ccc(N4CCN(C)CC4)cc3)nc21`, for which the Potency entry in test [1] and in test [2] was “inactive” throughout. Moreover, in test [4], the viability was 104%.
As to `Cc1ccc(CNc2ccccc2C(=O)Nc2nc(-c3ccccc3)cs2)cc1`, the Potency entry in test [1] and in test [2] was “inactive” in each case. In addition, the Potency in test [3] is 22.5 µM (active).
Take `CN1CCN(C2CCC(n3cc(-c4ccc(Oc5ccccc5)cc4)c4c(N)ncnc43)CC2)CC1` (configuration not stated): the Potency result in test [1] and in test [2] was “inactive” throughout. In addition, the Potency in [4] is 20.9 µM (active); in [5] it was 13.2 µM (active); in test [6], 0.235 µM (active); in test [8], 9.34 µM (active).
As for `CN1CCN(c2cccc(Nc3nc4c(-c5ccc(S(C)(=O)=O)cc5)cccn4n3)c2)CC1`, the Potency entry in test [1] and in [2] was “inactive” throughout. Further, the Potency in test [4] is 4.17 µM (active); in [6], 0.662 µM (active); in [10], 2.35 µM (active); in test [7], 1.66 µM (active); in [8], 5.9 µM (active); in test [9] it was 13.2 µM (active).
For `O=C(O)c1ccc(CN2CCC(CN[C@@H]3C[C@H]3c3ccccc3)CC2)cc1`, the Potency entry in test [1], in test [2], in [10], in test [8] and in test [9] was “inactive” each time. Besides, the Potency in test [4] is 0.186 µM (active); in [7], 0.209 µM (active).

(Values after PubChem BioAssay (NCATS).)
